Measured values reported in PubChem BioAssay (EPA / NIEHS).
Active and inactive are the calls of the source. The calls were made as follows: active = hit-call score of the fitted dose curve at least 0.9, where 1 is the maximum; inactive = score below 0.9.

Test: ATG_ERE_CIS: Attagene CIS-FACTORIAL HepG2 Assay for Estrogen Response Element (ERE) (AID 2282940)
Conditions: HepG2 ERE cis-reporter, Attagene RNA transcript; actives raise or lower the signal
Method in brief: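 Readout: reporter mRNA induction by RT-PCR, FAM-labelled primer extension, HpaI digestion and capillary electrophoresis, 24 h after dosing transfected HepG2 cells. Endogenous transcription factors act on cis-element-regulated reporters. Gain or loss fitted against DMSO.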

SMILES	outcome	AC50
COc1cccc(C=O)c1	inactive	–
COc1ccc(OC)c(C=O)c1	inactive	–
COc1cc2c(cc1OC)[C@@]13CCN4CC5=CCO[C@H]6CC(=O)N2[C@H]1[C@H]6[C@H]5C[C@H]43	inactive	–
ClC1=C(Cl)[C@]2(Cl)[C@@H]3[C@@H](Cl)[C@@H](Cl)C[C@@H]3[C@@]1(Cl)C2(Cl)Cl	inactive	–
CC(C)(C)c1cc(O)ccc1O	inactive	–
CC(C)(OO)c1ccccc1	inactive	–
CCOP(=S)(OCC)Oc1ccc(S(C)=O)cc1 (configuration not stated)	inactive	–
CCN1CCC2(CC1)COc1cc3c(cc12)N(C(=O)c1ccc(-c2ccc(-c4nnc(C)o4)cc2C)cc1)CC3	inactive	–
[O-][Cl+2]([O-])O	inactive	–
O=C/C=C/c1ccccc1	–	35 µM (active)
CCC(C)c1cccc(C(C)CC)c1O (configuration not stated)	inactive	–
CC(C)(c1ccc(OCC2CO2)cc1)c1ccc(OCC2CO2)cc1 (configuration not stated)	inactive	–
COP(=S)(OC)Oc1cc(Cl)c(Cl)cc1Cl	–	75.6 µM (active)
O=C(c1ccccc1)C(Cl)Cl	inactive	–
c1ccc(N=NNc2ccccc2)cc1	–	26.3 µM (active)
CC(C#N)CCC#N (configuration not stated)	inactive	–
C(=NC1CCCCC1)=NC1CCCCC1	inactive	–
Cl/C=C/Cl	inactive	–
Cc1ccc(N)cc1Cl	inactive	–
C[C@]12CC[C@H](O)CC1=CC[C@@H]1[C@@H]2CC[C@]2(C)C(=O)CC[C@@H]12	–	0.987 µM (active)
CCSC(C)CC1CC(=O)C(C(CC)=NOC/C=C/Cl)=C(O)C1 (configuration not stated)	inactive	–
CC(C)c1cccc(C(C)C)c1O	inactive	–
CC(C)c1ccc(CO)cc1	inactive	–
CC1(C)Cc2cccc(O)c2O1	inactive	–
CCOP(=O)(CN(CCO)CCO)OCC	inactive	–
N#Cc1ccccn1	inactive	–
COc1ccccc1OC	inactive	–
